About 16,000 (4.4%) of roughly 360,000 compounds were called active. Another 9% or so got no clear call; they are omitted. Calls come from the whole dose curve; as a rule, active = well fitted inhibition curve with a large enough effect; inconclusive = small, poorly fitted or top-dose-only effect; inactive = no such curve, though single readings can be large or run the other way. Shown is part of a subset that was picked to be rich in actives.
Molecular target: Bromodomain adjacent to zinc finger domain protein 2B (Homo sapiens) (UniProt Q9UIF8)
Assay: qHTS Assay for Inhibitors of BAZ2B; note: nearly all actives have a fitted effect of over 60% in size
Settings: AlphaScreen BAZ2B-H3K14Ac peptide displacement; series mostly up to 114 µM
In short: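 AlphaScreen displacement of biotin-H3(5-23)K14Ac peptide (50 nM final) from BAZ2B (50 nM final) in PBS pH 7.4, 0.01% Tween-20; complex preformed 30 min RT, then compounds (top 110 uM) 30 min RT, beads 20 min dark.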
Potency is the fitted concentration of half-maximal effect.

Sequence of Bromodomain adjacent to zinc finger domain protein 2B (Homo sapiens) (Q9UIF8 whole entry, looked up, the tested form may be a part): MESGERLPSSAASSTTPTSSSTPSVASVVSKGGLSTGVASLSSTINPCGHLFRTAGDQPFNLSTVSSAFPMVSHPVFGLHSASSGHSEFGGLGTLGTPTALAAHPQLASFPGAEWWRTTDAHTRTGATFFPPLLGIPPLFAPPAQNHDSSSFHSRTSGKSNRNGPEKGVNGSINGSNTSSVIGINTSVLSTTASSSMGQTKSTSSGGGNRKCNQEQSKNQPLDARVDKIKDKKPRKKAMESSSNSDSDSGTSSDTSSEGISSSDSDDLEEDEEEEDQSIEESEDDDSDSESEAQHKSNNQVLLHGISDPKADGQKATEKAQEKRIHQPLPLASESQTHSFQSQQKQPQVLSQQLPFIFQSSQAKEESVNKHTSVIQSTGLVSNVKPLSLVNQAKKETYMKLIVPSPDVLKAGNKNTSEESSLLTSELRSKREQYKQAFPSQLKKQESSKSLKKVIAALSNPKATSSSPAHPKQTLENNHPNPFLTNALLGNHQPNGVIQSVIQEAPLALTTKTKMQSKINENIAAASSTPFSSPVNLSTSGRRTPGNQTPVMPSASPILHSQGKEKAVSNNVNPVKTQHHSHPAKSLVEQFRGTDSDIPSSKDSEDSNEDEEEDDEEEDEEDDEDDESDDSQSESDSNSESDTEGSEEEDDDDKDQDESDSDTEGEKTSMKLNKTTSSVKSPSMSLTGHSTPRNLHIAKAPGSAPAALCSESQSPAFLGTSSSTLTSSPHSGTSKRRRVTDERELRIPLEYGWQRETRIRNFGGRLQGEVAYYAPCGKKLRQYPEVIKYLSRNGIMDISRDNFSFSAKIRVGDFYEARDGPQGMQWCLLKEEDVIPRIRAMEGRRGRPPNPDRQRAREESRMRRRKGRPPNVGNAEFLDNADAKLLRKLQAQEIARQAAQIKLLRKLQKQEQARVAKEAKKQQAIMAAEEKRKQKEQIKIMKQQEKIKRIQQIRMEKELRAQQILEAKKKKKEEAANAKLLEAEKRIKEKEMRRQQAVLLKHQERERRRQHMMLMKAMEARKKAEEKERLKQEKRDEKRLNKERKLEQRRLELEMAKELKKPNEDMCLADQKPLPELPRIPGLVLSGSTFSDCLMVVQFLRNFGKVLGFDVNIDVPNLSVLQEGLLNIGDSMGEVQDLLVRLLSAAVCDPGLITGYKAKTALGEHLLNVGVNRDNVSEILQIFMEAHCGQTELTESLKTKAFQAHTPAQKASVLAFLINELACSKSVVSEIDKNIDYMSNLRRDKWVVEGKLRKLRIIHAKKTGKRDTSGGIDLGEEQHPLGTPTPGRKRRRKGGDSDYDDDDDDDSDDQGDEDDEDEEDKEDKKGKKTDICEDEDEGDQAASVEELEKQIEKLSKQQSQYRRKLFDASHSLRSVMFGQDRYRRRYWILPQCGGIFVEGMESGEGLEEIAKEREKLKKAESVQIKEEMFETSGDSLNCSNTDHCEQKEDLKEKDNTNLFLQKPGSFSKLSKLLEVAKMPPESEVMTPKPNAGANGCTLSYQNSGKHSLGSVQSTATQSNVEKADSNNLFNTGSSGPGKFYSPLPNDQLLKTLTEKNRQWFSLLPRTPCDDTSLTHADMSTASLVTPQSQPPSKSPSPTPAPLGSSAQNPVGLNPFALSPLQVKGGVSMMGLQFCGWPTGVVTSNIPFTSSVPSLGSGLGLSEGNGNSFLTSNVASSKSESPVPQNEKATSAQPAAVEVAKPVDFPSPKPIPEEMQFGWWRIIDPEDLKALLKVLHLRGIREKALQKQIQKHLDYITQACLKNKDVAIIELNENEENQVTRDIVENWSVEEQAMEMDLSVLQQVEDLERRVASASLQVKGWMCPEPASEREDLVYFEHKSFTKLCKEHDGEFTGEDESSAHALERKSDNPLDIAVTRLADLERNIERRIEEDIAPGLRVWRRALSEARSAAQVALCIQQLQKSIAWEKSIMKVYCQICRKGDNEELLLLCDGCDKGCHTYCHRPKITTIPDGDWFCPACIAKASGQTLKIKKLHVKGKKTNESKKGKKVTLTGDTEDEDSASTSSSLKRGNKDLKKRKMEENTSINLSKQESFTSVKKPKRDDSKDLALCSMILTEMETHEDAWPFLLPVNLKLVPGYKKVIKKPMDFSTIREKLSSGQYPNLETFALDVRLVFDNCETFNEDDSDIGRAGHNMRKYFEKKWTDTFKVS

Potency, inactive:
COc1cc([N+](=O)[O-])ccc1NC(=S)N1CCN(c2ccccn2)CC1
Cc1cccc(C)c1OCC(=O)NC(Cc1c[nH]c2ccccc12)C(=O)O (stereo not drawn)
COC(=O)CCCC1=CC2=CC(=O)C(C)(OC(=O)c3cccs3)C(=O)C2=CN1CC1CC1 (stereo not drawn)
CS(=O)(=O)N(CC(=O)N1CCN(Cc2ccccc2)CC1)c1ccc2c(c1)OCCO2
CCCN(CCC)C(=O)C1CCCN(c2ncnc3c2nc2n3CCCCC2)C1 (stereo not drawn)
CN1CCN(CCCCOc2cccc3ccccc23)CC1
COc1ccc(-c2cc(C(=O)N(C)Cc3ccccc3)c3ccccc3n2)cc1
O=C(c1ccc(C(F)(F)F)cc1)N1CCC(c2nc(-c3ccc(S(=O)(=O)N4CCCC4)cc3)no2)CC1
COCCNC(=S)N/N=C/c1c(C)[nH]c2ccccc12
CCOc1ccc(OCC)c(NC(=O)c2cc(C)nc3c2c(C)nn3-c2cccc(Cl)c2C)c1
Cc1ccc(NC(=O)CC2S/C(=N/N=C3\CCCc4ccccc43)NC2=O)cc1 (stereo not drawn)
Cc1cc(Nc2ccccc2)n(C(=O)c2ccc(N)cc2)n1
O=C(CSc1nc(Nc2ccc(F)c(F)c2)c2ccccc2n1)c1ccc(Cl)cc1
Cc1cccc(OCCSc2nc3ccc(NC(=O)COc4ccccc4C)cc3s2)c1
COc1ccc(Br)cc1CNC(=O)c1cc(=O)[nH]c2ccc(S(=O)(=O)N3CCCC3)cc12
Cc1ccc(C(=O)Nc2ccc3c(c2)OCO3)cc1S(=O)(=O)N1CCCCC1
CCOc1ccc(S(=O)(=O)c2cn(Cc3ccc(OC)cc3)c3ccc(F)cc3c2=O)cc1
CCOCCc1nn2c(=O)cc(COC(=O)CNC(=O)c3ccc(C(C)(C)C)cc3)nc2s1
CN1C(=O)c2ccccc2Sc2ccc(NC(=O)Cc3ccc(Cl)cc3)cc21
O=C(C1COc2ccccc2O1)N(Cc1cccnc1)c1nc2c(F)cc(F)cc2s1 (stereo not drawn)
CCc1cc2c(cc(C(=O)OC)n2Cc2nc(-c3ccc(C)cc3)oc2C)s1
CCc1ccccc1NC(=O)Cc1ccc(NC(=O)N2CCCCc3ccccc32)cc1
Cc1ccccc1NC(=O)Cn1c(=O)n(CC2CCC(C(=O)NCCc3ccccc3)CC2)c(=O)c2ccccc21 (stereo not drawn)
Cc1ccc(-n2cnc3cc(C(=O)NCCC4=CCCCC4)ccc32)cc1Cl
Cc1cc2nn(-c3ccc(Cl)cc3)nc2cc1NC(=O)C(C)C
N#Cc1nc(/C=C/c2ccc(F)cc2)oc1NC1CCCCC1
COc1ccccc1/C=C/C=N/NC(=O)CN1CCN(Cc2ccccc2)CC1
COc1ccc(NC(=O)CSc2nc(C)cs2)cc1
CCOC(=O)c1c(NC(=O)CSc2nnc(CN3CCOCC3)n2C)sc2c1CCCC2
Cc1[nH]c2ccc(C(=O)N3CCN(C)CC3)cc2c1C
COc1ccc(OC)c2sc(N3CCN(C(=O)C4COc5ccccc5O4)CC3)nc12 (stereo not drawn)
COc1ccccc1OCC(=O)OCc1cc(-c2ccco2)on1
CC(C)c1ccc(NC(=O)Cn2nnc(C(=O)NCCc3ccccc3)c2N)cc1
O=C(CCS(=O)(=O)c1ccc2c(c1)NC(=O)CO2)Nc1cccc(C(F)(F)F)c1
Cc1c(OC(C)C(=O)N[C@@H](Cc2ccccc2)C(=O)O)ccc2c3c(c(=O)oc12)CCCC3 (stereo partly drawn)
COc1ccccc1NC(=O)CSc1oc(-c2ccco2)nc1S(=O)(=O)c1ccc(Br)cc1
CN(C)CCCNC(=S)NCc1ccc(Cl)cc1
COC(=O)c1ccc(NC(=O)CSc2n[nH]c(-c3ccccc3)n2)cc1
Brc1ccc(-c2csc(N/N=C/c3ccc4c(c3)OCO4)n2)cc1
CCC(C)c1ccc2oc(-c3ccc(NC(=O)c4cc5ccccc5o4)cc3)nc2c1 (stereo not drawn)
Cn1c(SCC(=O)N2CCCc3ccccc32)ncc(C(=O)Nc2ccc(F)cc2)c1=O
COc1cc(C(=O)Nc2ccc(OCc3cc(=O)n4ccc(C)cc4n3)cc2)cc(OC)c1OC
O=C(N/N=C/c1ccccc1O)C1CCCC1
Cc1ccc(NC(=O)CSc2nc3c([nH]c4ccccc43)c(=O)n2-c2ccccc2)cc1Cl
COc1ccc(S(=O)(=O)c2c(Nc3ccc(C)cc3)sc(C(=O)c3ccc(C)cc3)c2N)cc1
COc1ccc(N2CCN(C(=O)c3ccc4c(Cl)c5c(nc4c3)CCCC5)CC2)cc1
O=C(CSc1nc2c(c(=O)[nH]1)CN(Cc1ccc(F)cc1)CC2)Nc1ccccc1Cl
CCc1cccc(NC(=O)c2cnc(N3CCOCC3)c3ccccc23)c1
Cc1[nH]c2ccccc2c1C(c1ccccc1)c1cccs1 (stereo not drawn)
COc1cccc(C2C(C(=O)Nc3ccc(C)cc3C)=C(C)Nc3c(C(=O)Nc4ccccc4)cnn32)c1 (stereo not drawn)
Cc1ccc(C(=O)CSc2nc(-c3ccccc3)nc3c2CCCC3)c(C)c1
COc1ccccc1N1CCN(S(=O)(=O)CCNC(=O)COc2ccc(F)cc2)CC1
NS(=O)(=O)c1ccc(NC(=O)COc2ccc(S(=O)(=O)NC3CCCCC3)cc2)cc1
O=C(N/N=C/c1c[nH]c2ccccc12)c1ccccc1O
Cc1cccc(C(=O)Nc2ccc(S(=O)(=O)N3CCCCC3c3cccnc3)cc2)c1 (stereo not drawn)
CCn1c(-c2cc(OC)ccc2OC)csc1=Nc1c(C)n(C)n(-c2ccccc2)c1=O
COc1ccc(-c2csc(-c3c(N)c(C(=O)c4ccc(OC)c(OC)c4)n4ccccc34)n2)cc1
CCOc1ccc2[nH]c(C(=O)N/N=C/c3cccc(OC)c3OC)cc2c1
COC(=O)c1cc(S(=O)(=O)N2CCN(c3cc(Cl)ccc3C)CC2)c[nH]1
CCOc1ccc(NC(=O)C(CC(C)C)N2Cc3ccccc3C2=O)cc1 (stereo not drawn)
COC(=O)C1=CN(Cc2ccc(OC)cc2)C=C(C(=O)OC)C1c1ccc(O)c(OC)c1
CCc1cnc2c(c1SCC(=O)N1CCC(C)CC1)c(=O)n(C)c(=O)n2C
COc1ccc(NC(=O)C2CCN(c3ccc(Sc4ccc(C)cc4)nn3)CC2)c(OC)c1
CCc1ccc(CN(Cc2ccco2)C(=O)COc2ccc(Cl)c(C)c2)cc1
CCN(CC)c1ccc(NC(=O)CN2C(=O)NC3(CCc4ccccc43)C2=O)cc1 (stereo not drawn)
CCCn1c2ccccc2c2cnn(CC(=O)NCC3CCN(Cc4ccc(C)cc4)CC3)c(=O)c21
COc1ccccc1OCc1nc2ccccc2s1
O=C(CSc1nnc(COc2ccc(Cl)cc2)n1Cc1ccco1)N1CCNC1=O
O=C(NCCSc1ccccc1)c1ccco1
CCOC(=O)C1CCN(C(c2ccc(F)cc2)c2sc3nc(-c4ccco4)nn3c2O)CC1 (stereo not drawn)
CCCn1c(=N)c(C(=O)NCc2ccccc2)cc2c(=O)n3cccc(C)c3nc21
CCc1nnc(NC(=O)Cc2cccs2)s1
O=C(CCc1ccccc1)NNc1ccc(F)cc1
NS(=O)(=O)c1cccc(NC(=O)CN2CCCc3ccccc32)c1
CSCCC(NC(=O)c1ccco1)C(=O)OCC(=O)Nc1ncc(Cl)c(C)c1Cl (stereo not drawn)
Cc1cccc(COc2ccccc2/C=N/Nc2ccc([N+](=O)[O-])cc2)c1
Cc1nc(Nc2ccc3c(c2)OCCO3)c2nnn(Cc3ccccc3Cl)c2n1
Cc1ccc(S(=O)(=O)c2nc(-c3ccco3)oc2SCC(=O)Nc2ccc(F)cc2)cc1
COc1ccc(CC(=O)N2CC(=O)Nc3ccc(Br)cc3C2c2ccc(F)cc2)cc1OC (stereo not drawn)
CCOc1ccc(C2C(=O)N(C3CCCCC3)CC(=O)N2CCC2=CCCCC2)cc1OC (stereo not drawn)
CCOC(=O)/C(C#N)=C/c1ccc(N2CCN(Cc3ccccc3)CC2)cc1
O=C(CCn1c(=O)c2sccc2n(Cc2ccc(F)cc2)c1=O)NCc1ccc2c(c1)OCO2
COc1ccc(Cl)cc1NC(=O)CN(C)C(=O)c1cc2ccccc2cc1OC
CC(C)c1ccc(C(=O)NCCCc2ccccc2)cc1
O=C(CC1Oc2ccc(Cl)cc2NC1=O)NCc1ccccc1 (stereo not drawn)
CC(C)S(=O)(=O)c1oc(-c2ccc(F)cc2)nc1S(=O)(=O)c1ccc(F)cc1
CCc1nnc(SCc2c(F)cccc2Cl)c2cc3sccc3n12

Potency, active:
O=c1cc2nc(-c3ccccc3)nc(SCCOc3ccc(Cl)cc3)n2[nH]1 50.1 µM
O=C(C1CCN(Cc2ccc(Cl)cc2)CC1)N1CCN(Cc2ccc3c(c2)OCO3)CC1 50.1 µM
CC(O)CN(Cc1ccc(Cl)cc1)CC(C)O (stereo not drawn) 56.2 µM
COc1ccc2sc(-c3ccc(N(C)C)cc3)c(C#CCO)c2c1 89.1 µM
O=C(c1ccc(CS(=O)(=O)c2ccccc2)o1)N1CCN(c2ccccc2)CC1 56.2 µM
Cc1oc2cc([N+](=O)[O-])c(O)c([N+](=O)[O-])c2c1C(=O)c1ccc(Br)cc1 35.5 µM
COc1ccc(-c2csc(Nc3ccc(O)cc3)n2)cc1 35.5 µM
O=C(CCc1ccccc1)Nc1nn[nH]n1 70.8 µM
CCc1ccc(NC(=O)c2sc3nc4c(cc3c2N)CN(CC)CC4)cc1 35.5 µM
COc1ccc(C2=NC(c3ccncc3)=Nc3ccc(Br)cc3N2)cc1 28.2 µM
CC(NC(=O)c1ccco1)C(=O)Nc1nc(-c2ccccn2)cs1 (stereo not drawn) 22.4 µM
COc1ccc2c(c1)C(C)=CC(C)(C)N2C(=O)Nc1ccccc1 50.1 µM
N/C(=N\OC(=O)Cc1ccc([N+](=O)[O-])cc1)c1ccccn1 50.1 µM
CCCCN=C1C([N+](=O)[O-])=CC=C2C1=NC1(CCCCC1)N2O 2.24 µM
Cc1cc(N=Nc2ccc3ccccc3c2)ccc1O 28.2 µM
CCOC(=O)c1c(NC(=O)CSc2nnc(Cc3csc(N)n3)n2C)sc(C)c1C 12.6 µM
CC(C)NC(=S)NN=C1CCCCCCCCCCC1 35.5 µM
COc1ccc(-n2c(SCC(=O)Nc3sc4c(c3C#N)CCCC4)nnc2-c2ccc(O)cc2)cc1 79.4 µM
COc1ccc(/C=C/C(=O)c2cc(Br)ccc(=O)c2O)cc1 44.7 µM
Oc1ccc(Br)cc1/C=N/Nc1ccccn1 31.6 µM
CC(C)c1ccc(S(=O)(=O)Nc2ccc(O)c(Sc3nc4ccccc4s3)c2)cc1 25.1 µM
